Experimental data taken from PubChem BioAssay (Tox21).
Results filed as inconclusive are left out. Active and inactive are the calls of the source. Unless noted, calls follow the shape of the dose curve; as a rule, active = well fitted curve in the direction sought with a large enough effect in the repeat runs; inconclusive = weak or mixed curves; inactive = no such curve, though single readings can be large; an effect the other way counts as inactive or inconclusive.

Key:
[1] = qHTS assay to identify small molecule antagonists of the estrogen receptor alpha (ER-alpha) signaling pathway using the BG1 cell line in the presence of 0.1 nM 17-beta-estradiol - cell viability counter screen (AID 1259241); also: nearly all actives have a fitted effect of over 40% in size
Summary of the method: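 Viability in VM7Luc4E2 cells after 22 hr compound exposure under 0.1 nM 17beta-estradiol stimulation, by CellTiter-Fluor.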

[2] = qHTS assay to identify small molecule antagonists of the androgen receptor (AR) signaling pathway using the MDA cell line in the presence of 0.5 nM R1881 - cell viability counter screen (AID 1259242); also: nearly all actives have a fitted effect of over 45% in size
Summary of the method: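 qHTS format. MDA-kb2 (MMTV-luc, AR/GR responsive) + cpd + 0.5 nM R1881 final, 16 hr 37C/0% CO2 → CellTiter-Fluor 30 min → fluorescence intensity.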

[3] = target: Estrogen receptor (Homo sapiens) (UniProt P03372); test: qHTS assay to identify small molecule antagonists of the estrogen receptor alpha (ER-alpha) signaling pathway using the BG1 cell line in the presence of 0.1 nM 17-beta-estradiol (AID 1259244); also: nearly all actives have a fitted effect of over 50% in size
Summary of the method: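 Reporter is a stably transfected luciferase under four estrogen responsive elements in VM7Luc4E2 cells expressing native full-length ER-alpha; inhibition of 0.1 nM (final) 17beta-estradiol-driven signal over 22 h is read by luminescence.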

[4] = qHTS assay to identify small molecule HDAC inhibitors (AID 1259364);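 also: wild-type HCT-116 cells with endogenous class I/II HDAC activity; top concentration of the series differs between compounds; nearly all actives have a fitted effect of over 45% in size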
Summary of the method: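 Quantitative high-throughput format: overnight-seeded HCT-116 cells got compounds for 2 hr at 37C; HDAC-Glo I/II reagent added, 30 min RT, luminescence measured.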

[5] = qHTS assay to identify small molecule HDAC inhibitors - cell viability counter screen (AID 1259365); also: series mostly up to about 92 µM; nearly all actives have a fitted effect of over 50% in size
Summary of the method: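 Cytotoxicity was gauged in wild-type HCT-116 cells after a brief 2hr treatment with DMSO-dissolved compounds at 37C and 5% CO2, using CellTiter-Glo luminescence developed for 30min at room temperature.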

[6] = qHTS assay to identify small molecule agonists of the sonic hedgehog signaling (Shh) pathway - cell viability counter screen (AID 1259366); also: nearly all actives have a fitted effect of over 50% in size
Summary of the method: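 Stable Gli1-Luc NIH/3T3 clone, 2,000 cells/well. Compound exposure 24hr at 37C. Read-out: CellTiter-Fluor fluorescence.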

[7] = qHTS assay to identify small molecule antagonists of the sonic hedgehog signaling (Shh) pathway - cell viability counter screen (AID 1259367); also: nearly all actives have a fitted effect of over 55% in size
Summary of the method: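 CellTiter-Fluor signal in conditioned medium-stimulated 3T3 Gli1-Luc cells, 23 hr compound exposure, 37C.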

[8] = qHTS assay to identify small molecule agonists of the sonic hedgehog signaling (Shh) pathway (AID 1259368; calls by dose curve;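 also: NIH/3T3-derived 3T3Gli1-Luc cells carrying a stable Gli1-driven firefly luciferase reporter; series mostly up to about 92 µM; nearly all actives have a fitted effect of over 15% in size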)
Summary of the method: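 Quantitative high-throughput format using a Gli1-driven firefly luciferase reporter line derived from NIH/3T3 cells. After a 24 hr compound treatment at 37 C and 5% CO2, luminescence reported Gli1 response element activity.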

[9] = qHTS assay to identify small molecule antagonists of the sonic hedgehog signaling (Shh) pathway (AID 1259369; calls by dose curve; also: nearly all actives have a fitted effect of over 45% in size)
Summary of the method: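 Stable Gli1-Luc reporter NIH/3T3 clone; quantitative HTS in stimulated mode with conditioned medium. Luminescence measured after 24hr compound treatment at 37 C.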

[10] = qHTS assay to identify small molecule agonists of the androgen receptor (AR) signaling pathway in the presence of an antagonist - cell viability counter screen (AID 1259379);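 also: MDA-kb2 human breast cancer cells carrying an MMTV luciferase reporter; series mostly up to about 92 µM; nearly all actives have a fitted effect of over 25% in size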
Summary of the method: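 Nilutamide-containing (3.0uM final) MDA-kb2 cultures, 3,000 cells/well, were treated with compounds across 15 concentrations. After 16 hr at 37C with no CO2, cell viability was determined by CellTiter-Fluor fluorescence in the luciferase assay wells.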

[11] = qHTS assay to identify small molecule agonists of the estrogen receptor beta (ER-beta) signaling pathway - cell viability counter screen (AID 1259380); also: nearly all actives have a fitted effect of over 30% in size
Summary of the method: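 Steps: plate ER-beta-UAS-bla HEK293T cells, rest 6 hr; add compounds in DMSO; incubate 16 hr at 37C, 5% CO2; add FRET substrate 2 hr; add CellTiter-Glo, wait 30 min at room temperature; read luminescence.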

[12] = qHTS assay to identify small molecule antagonists of the estrogen receptor beta (ER-beta) signaling pathway - cell viability counter screen (AID 1259382);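 also: HEK293T cells carrying ER-beta-UAS-bla reporter stimulated with estradiol; series mostly up to about 92 µM; nearly all actives have a fitted effect of over 55% in size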
Summary of the method: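 Viability is scored by CellTiter-Glo luminescence (30 min, room temperature) in ER-beta-UAS-bla HEK293T wells already read for reporter fluorescence. Compound exposure lasts 16 hr at 37C alongside 1nM 17-beta-estradiol in charcoal-stripped serum medium.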

[13] = target: Estrogen receptor (Homo sapiens) (UniProt P03372); test: qHTS assay to identify small molecule agonists of the estrogen receptor alpha (ER-alpha) signaling pathway in the presence of an antagonist (AID 1259383; calls by dose curve; also: top concentration of the series differs between compounds; nearly all actives have a fitted effect of over 15% in size)
Summary of the method: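 Readout was ERE-driven luciferase luminescence in VM7Luc4E2 cells, which express full-length ER-alpha endogenously. Compounds were tested at 15 concentrations for 22hr alongside 10.0nM ICI-182,780 (final concentration).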

[14] = qHTS assay to identify small molecule agonists or antagonists of the thyroid stimulating hormone receptor (TSHR) signaling pathway - wild type cell line counter screen (AID 1259384; calls by dose curve)
Summary of the method: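 Counter screen in untransfected Hek293: compounds (15-point titration, triplicate) plus phosphodiesterase inhibitor Ro20-1724 added after 18 h plating; 30 min RT. Intracellular cAMP via competitive d2/cryptate immunoassay, 1 h incubation.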

[15] = target: Thyrotropin receptor (Homo sapiens) (UniProt P16473); test: qHTS assay to identify small molecule antagonists of the thyroid stimulating hormone receptor (TSHR) signaling pathway (AID 1259385; calls by dose curve; also: nearly all actives have a fitted effect of over 20% in size)
Summary of the method: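 Antagonist mode: compound-treated TSHR-expressing HEK293 cells were stimulated with 1.5 ng/mL TSH (final) in presence of Ro20-1724 for 30 min at RT. HTRF cAMP detection after 1 h; each compound tested at 15 concentrations, triplicate.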

[16] = qHTS assay to identify small molecule agonists of the estrogen receptor alpha (ER-alpha) signaling pathway in the presence of an antagonist - cell viability counter screen (AID 1259386);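 also: series mostly up to about 92 µM; cells exposed to compounds for 22 h at 37 °C before the viability read; nearly all actives have a fitted effect of over 30% in size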
Summary of the method: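 In this counter screen, compound effects on VM7Luc4E2 viability were tested in the presence of the antagonist ICI-182,780 at 10.0nM final. Compounds were dosed at 15 concentrations, exposure lasted 22hr, and the CellTiter-Fluor signal was read.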

[17] = qHTS assay to identify small molecule phospholipidosis (PLD) inducers (AID 1259344; active = well fitted curve in the direction sought with a large enough effect; an effect the other way counts as inactive or inconclusive)
Summary of the method: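 Accumulated phospholipid, stained red by LipidTOX during 24 h compound treatment of HepG2 cells at 37 C, is quantified from images as pit number and intensity, normalised per cell using Hoechst-stained nuclei.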

[18] = target: Estrogen receptor beta (Homo sapiens) (UniProt Q92731); test: qHTS assay to identify small molecule agonists of the estrogen receptor beta (ER-beta) signaling pathway (AID 1259377; active = well fitted activation curve with a large enough effect in the signal ratio in the repeat runs, not every such curve was filed as active; the % refers to the signal ratio)
Summary of the method: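 Measured by fluorescence intensity from a B/G FRET beta-lactamase substrate (2 h, room temperature) in ER-beta-UAS-bla HEK293T cells treated with DMSO-dissolved compounds for 16 hr at 37C and 5% CO2.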

[19] = target: Estrogen receptor beta (Homo sapiens) (UniProt Q92731); test: qHTS assay to identify small molecule antagonists of the estrogen receptor beta (ER-beta) signaling pathway (AID 1259378; active = well fitted inhibition curve with a large enough effect in the signal ratio in the repeat runs, not every such curve was filed as active; the % refers to the signal ratio)
Summary of the method: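 Antagonist mode: compounds added to beta-lactamase reporter HEK293T ER-beta-UAS cells stimulated with E2 (1nM final), 16 hr at 37C. LiveBLAzer B/G FRET substrate, 2 hours room temperature, fluorescence read-out.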
% is scaled to controls: 0 for no effect and ±100 for the full control effect.

Estrogen receptor (Homo sapiens), sequence (P03372 whole entry, looked up): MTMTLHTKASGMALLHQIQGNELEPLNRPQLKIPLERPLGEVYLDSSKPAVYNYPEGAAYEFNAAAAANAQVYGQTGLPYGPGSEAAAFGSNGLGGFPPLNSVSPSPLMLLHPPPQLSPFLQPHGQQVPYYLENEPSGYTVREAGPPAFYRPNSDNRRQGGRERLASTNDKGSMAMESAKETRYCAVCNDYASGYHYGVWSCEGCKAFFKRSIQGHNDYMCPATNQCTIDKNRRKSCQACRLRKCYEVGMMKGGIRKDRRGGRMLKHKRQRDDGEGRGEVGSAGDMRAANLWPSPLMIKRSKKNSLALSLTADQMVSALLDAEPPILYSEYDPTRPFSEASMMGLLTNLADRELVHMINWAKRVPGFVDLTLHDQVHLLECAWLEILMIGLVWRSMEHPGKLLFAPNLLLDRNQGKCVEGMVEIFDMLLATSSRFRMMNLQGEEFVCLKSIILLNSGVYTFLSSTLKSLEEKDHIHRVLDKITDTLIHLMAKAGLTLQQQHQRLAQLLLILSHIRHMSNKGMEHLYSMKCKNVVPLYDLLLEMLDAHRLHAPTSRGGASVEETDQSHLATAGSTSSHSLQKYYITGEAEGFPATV
Thyrotropin receptor (Homo sapiens), sequence (P16473 whole entry, looked up): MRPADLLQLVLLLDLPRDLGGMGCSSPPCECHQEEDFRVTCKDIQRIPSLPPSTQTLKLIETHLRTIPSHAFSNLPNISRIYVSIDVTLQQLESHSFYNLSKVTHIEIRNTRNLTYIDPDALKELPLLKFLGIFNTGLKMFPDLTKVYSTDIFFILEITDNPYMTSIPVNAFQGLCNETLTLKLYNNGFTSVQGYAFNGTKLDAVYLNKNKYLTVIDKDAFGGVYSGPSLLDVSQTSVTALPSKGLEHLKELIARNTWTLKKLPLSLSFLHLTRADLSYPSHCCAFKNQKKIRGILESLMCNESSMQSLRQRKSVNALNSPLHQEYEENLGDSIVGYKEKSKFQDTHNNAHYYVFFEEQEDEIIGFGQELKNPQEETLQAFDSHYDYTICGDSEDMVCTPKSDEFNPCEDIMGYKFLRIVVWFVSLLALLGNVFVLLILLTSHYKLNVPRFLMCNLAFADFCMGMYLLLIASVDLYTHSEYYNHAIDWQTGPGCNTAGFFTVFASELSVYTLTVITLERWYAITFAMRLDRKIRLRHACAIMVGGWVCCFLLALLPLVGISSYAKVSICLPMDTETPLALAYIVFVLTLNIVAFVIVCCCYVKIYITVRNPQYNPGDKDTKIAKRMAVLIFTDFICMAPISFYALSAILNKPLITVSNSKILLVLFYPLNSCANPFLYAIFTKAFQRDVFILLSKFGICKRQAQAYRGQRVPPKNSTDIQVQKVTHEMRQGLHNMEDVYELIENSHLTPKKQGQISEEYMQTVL
Estrogen receptor beta (Homo sapiens), sequence (Q92731 whole entry, looked up): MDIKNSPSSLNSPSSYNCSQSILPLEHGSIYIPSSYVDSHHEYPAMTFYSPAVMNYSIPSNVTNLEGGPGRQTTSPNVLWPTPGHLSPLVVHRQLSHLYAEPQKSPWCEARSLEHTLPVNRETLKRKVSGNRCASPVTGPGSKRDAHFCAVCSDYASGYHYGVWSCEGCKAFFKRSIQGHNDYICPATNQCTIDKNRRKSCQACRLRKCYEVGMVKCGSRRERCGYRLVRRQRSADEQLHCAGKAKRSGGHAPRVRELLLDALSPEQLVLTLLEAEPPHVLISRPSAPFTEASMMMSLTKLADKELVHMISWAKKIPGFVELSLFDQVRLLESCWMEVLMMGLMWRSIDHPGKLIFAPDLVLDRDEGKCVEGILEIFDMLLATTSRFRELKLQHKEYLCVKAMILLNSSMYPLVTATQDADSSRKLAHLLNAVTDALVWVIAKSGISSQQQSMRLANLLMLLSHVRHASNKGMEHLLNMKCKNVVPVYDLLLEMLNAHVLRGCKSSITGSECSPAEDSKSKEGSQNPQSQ

Cc1sccc1Br
inactive: outcome [1] | Potency [2] | outcome [3] | Potency [4] | outcome [5] | Potency [6] | Potency [7] | outcome [8] | Potency [9] | Potency [10] | Potency [11] | Potency [12] | Potency [13] | outcome [14] | Potency [15] | Potency [16]

CCCc1cc(C(N)=S)ccn1
inactive: outcome [1] | Potency [2] | outcome [3] | Potency [17] | Potency [4] | outcome [5] | Potency [6] | Potency [7] | outcome [8] | Potency [10] | Potency [11] | Potency [12] | Potency [13] | Potency [15] | Potency [16]

CC(=O)OCC(=O)[C@@]1(O)CC[C@H]2[C@@H]3CCC4=CC(=O)CC[C@]4(C)[C@H]3C(=O)C[C@@]21C
inactive: outcome [1] | Potency [2] | outcome [3] | Potency [4] | outcome [5] | Potency [6] | Potency [7] | outcome [8] | Potency [9] | outcome [18] | outcome [19] | Potency [10] | Potency [11] | Potency [12] | Potency [16]

CC(=O)c1ccccc1O
inactive: outcome [1] | Potency [2] | outcome [3] | Potency [4] | outcome [5] | Potency [6] | Potency [7] | outcome [8] | Potency [9] | Potency [10] | Potency [12] | Potency [13] | outcome [14] | Potency [15] | Potency [16]

O=C(O)c1ccccc1OP(=O)(O)O
inactive: outcome [1] | Potency [2] | outcome [3] | Potency [4] | outcome [5] | Potency [6] | Potency [7] | outcome [8] | outcome [18] | outcome [19] | Potency [10] | Potency [11] | Potency [12] | Potency [15] | Potency [16]

C=CCCCCCCCCC=O
inactive: outcome [1] | Potency [2] | outcome [3] | outcome [5] | Potency [6] | Potency [7] | outcome [8] | Potency [9] | outcome [18] | outcome [19] | Potency [10] | Potency [12] | Potency [13] | outcome [14] | Potency [15] | Potency [16]

CN(C)CCCNCCCN(C)C
inactive: outcome [1] | Potency [2] | outcome [3] | Potency [4] | outcome [5] | Potency [6] | Potency [7] | Potency [9] | Potency [10] | Potency [11] | Potency [12] | Potency [13] | outcome [14] | Potency [15] | Potency [16]

CCCCC/C=C\CCC=O
inactive: outcome [1] | Potency [2] | outcome [3] | Potency [4] | outcome [5] | Potency [6] | Potency [7] | Potency [10] | Potency [11] | Potency [12] | outcome [14] | Potency [15] | Potency [16]

CCN(Cc1ccncc1)C(=O)C(CO)c1ccccc1 (stereo unspecified)
inactive: outcome [1] | Potency [2] | Potency [17] | Potency [4] | outcome [5] | Potency [6] | Potency [7] | outcome [8] | Potency [9] | outcome [18] | outcome [19] | Potency [10] | Potency [12] | outcome [14] | Potency [15] | Potency [16]

CC(=O)N(CC(O)CO)c1c(I)c(C(=O)NCCO)c(I)c(C(=O)NCC(O)CO)c1I (stereo unspecified)
inactive: outcome [1] | Potency [2] | Potency [17] | outcome [5] | Potency [6] | Potency [7] | Potency [10] | Potency [11] | Potency [12] | outcome [14] | Potency [15] | Potency [16]

OCCCC1CCCCC1
inactive: outcome [1] | Potency [2] | outcome [3] | outcome [5] | Potency [6] | Potency [7] | outcome [8] | Potency [9] | outcome [18] | Potency [10] | Potency [11] | Potency [12] | Potency [13] | outcome [14] | Potency [15] | Potency [16]

C[C@](N)(Cc1ccc(O)cc1)C(=O)O
inactive: activity change, negative = cytotoxicity [1] 0.275% [at 8.39 µM] | viability change, negative = cytotoxic [2] 2.64% [at 8.39 µM] | activity change, negative = inhibition [3] -5.6% [at 8.39 µM] | activity change, negative = inhibition [4] -0.294% [at 8.39 µM] | activity change, negative = cytotoxicity [5] -1.98% [at 8.39 µM] | viability change, negative = cytotoxic [6] 4.48% [at 8.39 µM] | viability change, negative = cytotoxic [7] 4.1% [at 8.39 µM] | activity change [8] -0.726% [at 8.39 µM] | activity change, negative = cytotoxicity [10] -1.36% [at 8.39 µM] | activity change, negative = cytotoxicity [11] 14.6% [at 8.39 µM] | activity change, negative = cytotoxicity [12] 4.19% [at 8.39 µM] | activation [13] 1.12% [at 8.39 µM] | cAMP activity change [14] 3.57% [at 8.39 µM] | activity change, negative = inhibition [15] 1.98% [at 8.39 µM] | activity change, negative = cytotoxicity [16] 3.17% [at 8.39 µM]

CN1CCC(=C2c3ccccc3CC(=O)c3sccc32)CC1
inactive: outcome [1] | Potency [2] | outcome [3] | outcome [5] | Potency [6] | Potency [7] | outcome [8] | Potency [9] | outcome [18] | outcome [19] | Potency [10] | Potency [11] | Potency [12] | Potency [13] | outcome [14] | Potency [15] | Potency [16]
